Experimental data as given in PubChem BioAssay AID1626 (SRMLSC, 2009).
Out of some 220,000 compounds screened, about 2,000 (0.91%) were called active. Not shown: some 2% with an inconclusive outcome. Cut-off read from the data, not from the text of the source: inconclusive = inhibition above about 80% without an active follow-up result; inactive = below that; test concentration not stated here. Only a sample is shown. Potency and affinity values are given separately.

Assay: M. tuberculosis H37Rv growth inhibitors, H37Rv strain (AID 1626);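 note: bacteria incubated seven days before Alamar blue readout; 0% = bacteria only wells and 100% = bacteria with antibiotic wells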
Settings: hits give high values, concentration not given here

| SMILES | inhibition |
| --- | --- |
| COc1ccc(/C=N/NC(=O)c2c([N+](=O)[O-])c(C)nn2C)cc1 | 1.88% (inactive) |
| CS(=O)(=O)c1ccc2nc(NC(=O)c3ccc(NS(=O)(=O)c4cccc([N+](=O)[O-])c4)cc3)sc2c1 | 34.8% (inactive) |
| CC(=NCC1CCCO1)c1c(O)n(-c2ccccc2C)c(=O)[nH]c1=O (stereo not drawn) | -6.91% (inactive) |
| CCCn1c(=N)c(C(=O)NCC2CCCO2)cc2c(=O)n3cccc(C)c3nc21 (stereo not drawn) | -1.86% (inactive) |
| N=c1c(C(=O)NCc2ccco2)cc2c(=O)n3ccccc3nc2n1CCc1ccccc1 | -6.57% (inactive) |
| CCOCCCn1c(=N)c(C(=O)NCc2ccc3c(c2)OCO3)cc2c(=O)n3cccc(C)c3nc21 | 26.6% (inactive) |
| CCNC(=O)c1cc2c(=O)n3cccc(C)c3nc2n(CCc2ccccc2)c1=N | -3.98% (inactive) |
| COc1ccc(N2CCN(C(=O)CCCCCn3c(=O)[nH]c4ccsc4c3=O)CC2)cc1 | 0.96% (inactive) |
| CS(=O)(=O)N1Cc2ccccc2CC1C(=O)Nc1ccccc1C(N)=O (stereo not drawn) | 0.87% (inactive) |
| CCc1ccc(N2Cc3ccccc3C2)cc1 | 14.3% (inactive) |
| CN(C)CCNC(=O)/C=N/O | -1.95% (inactive) |
| O=C(NC1CCCCCC1)c1ccccc1-c1ccccc1 | 36% (inactive) |
| O=C(NC1CCCCC1)c1ccccc1-c1ccccc1 | 0.73% (inactive) |
| COc1cc(/C=N/NC(=O)CCc2n[nH]c(=O)[nH]c2=O)cc(OC)c1OC | -3.85% (inactive) |
| CCCCN1C(=O)CC(Sc2ncccc2C(=O)O)C1=O (stereo not drawn) | 3.02% (inactive) |
| Cc1cc(N2C(=O)C3CCCN3C2c2cccc(Cl)c2)no1 (stereo not drawn) | -8.92% (inactive) |
| Cc1ccc(NC(=O)COc2ccccc2[N+](=O)[O-])nc1 | 0.84% (inactive) |
| CN(C(=O)COc1ccccc1)c1nc(-c2ccc(F)cc2)cs1 | -0.64% (inactive) |
| N#CCCN(C(=O)CCl)c1cccc(Cl)c1 | 32.5% (inactive) |
| Cc1ccc(C(=O)N(CC#N)CC#N)cc1C | 0.74% (inactive) |
| Cc1cccc(-c2noc(CCCOc3ccc(Cl)cc3Cl)n2)c1 | -7.47% (inactive) |
| Cc1ccc2c(c1)N=C(c1ccc(F)cc1)CO2 | -1.59% (inactive) |
| Clc1ccc(C2=Nc3cc(Cl)ccc3OC2)cc1 | -4.24% (inactive) |
| COCC(COCCCNC(=O)Nc1ccc(Br)cc1)OC (stereo not drawn) | 2.27% (inactive) |
| CCOC(=O)c1sc(C)c2c1NC1(CCCCC1)NC2=O | 2.89% (inactive) |

| SMILES | inhibition |
| --- | --- |
| O=C(NCc1cccnc1)c1ccccc1CCc1ccccc1 | 5.46% (inactive) |
| Cc1ccc(CSc2nnc(-c3ccc(NS(=O)(=O)c4ccccc4)cc3)o2)cc1 | 11.7% (inactive) |
| C=CCSc1nnc(-c2cccnc2)o1 | -5.82% (inactive) |
| CCOC(=O)CSc1ncc(-c2ccc([N+](=O)[O-])cc2)[nH]1 | 47.4% (inactive) |
| NC(=O)CSc1nnc(-c2ccc([N+](=O)[O-])cc2)o1 | -3.14% (inactive) |
| Cc1ccc(S(=O)(=O)Nc2ccc(-c3nnc(SCc4ccccc4Cl)o3)cc2)cc1 | 0.5% (inactive) |
| N#CCSc1nnc(-c2sc3ccccc3c2Cl)o1 | 11.6% (inactive) |
| CSc1nnc(-c2ccc([N+](=O)[O-])cc2)o1 | 34% (inactive) |
| COC(=O)CSc1nnc(-c2ccncc2)o1 | -2.74% (inactive) |
| COC(=O)c1cc(NS(=O)(=O)c2ccc(C)c3ccccc23)ccc1N1CCOCC1 | -0.65% (inactive) |
| O=C1CC(N2CCC(O)CC2)C(=O)N1c1ccc(Br)cc1 (stereo not drawn) | -5.77% (inactive) |
| O=C(CC1(O)C(=O)N(CCc2ccccc2)c2ccccc21)c1ccccn1 (stereo not drawn) | -2.54% (inactive) |
| CC(=O)c1c(C)[nH]c(C(=O)OCC(=O)N2c3ccccc3NC(=O)C2(C)C)c1C | 1.01% (inactive) |
| CCS(=O)(=O)Nc1ccc(-c2nnc(SCC(=O)OC)o2)cc1 | 6.98% (inactive) |
| COC(=O)CSc1nnc(-c2ccc(S(=O)(=O)NCc3cccs3)cc2)o1 | 62.9% (inactive) |
| COC(=O)COc1cc(Cl)c(C=O)cc1OC | 4.35% (inactive) |
| COC(=O)COc1ccccc1/C=C1/NC(=O)NC1=O | -6.93% (inactive) |
| OC1CN=C2CCCc3c2n(c2ccc(Cl)cc32)C1 (stereo not drawn) | -8.27% (inactive) |
| Cc1ccc2c(c1)c1c(n2C)C(=O)CCC1 | -12.1% (inactive) |
| CCN1CCn2c3c(c4cc(C)ccc42)CCCC31 (stereo not drawn) | 3.23% (inactive) |
| COc1ccc2c(c1)c1c3n2CCN(C)C3=NCC1 | -9.72% (inactive) |
| Cc1ccc(C(=O)Nc2cc(C)c(OCC(=O)N3CCOCC3)c(C)c2)cc1 | 0.81% (inactive) |
| COc1ccc(C2C(C#N)=C(N)Oc3cc(C)n(Cc4ccco4)c(=O)c32)cc1 (stereo not drawn) | 3.54% (inactive) |
| CCSc1ncnc2c1sc1nc3c(cc12)COC(C)(C)C3 | 12.9% (inactive) |
| CC1(C)Cc2nc3sc4c(SCC(=O)O)ncnc4c3cc2CO1 | -5.61% (inactive) |

| SMILES | inhibition |
| --- | --- |
| O=C(NCCCn1ccnc1)C(=O)NCC1OCCCN1S(=O)(=O)c1ccc(Cl)cc1 (stereo not drawn) | 1.46% (inactive) |
| O=C(O)c1ccc(CN2CCCCC2)o1 | -8.71% (inactive) |
| COc1ccc(C2(CNC(=O)c3ccc(OC)c([N+](=O)[O-])c3)CCCCC2)cc1OC | 8.89% (inactive) |
| COc1ccc(C2(CNC(=O)c3cccc([N+](=O)[O-])c3)CCCCC2)cc1OC | 17.8% (inactive) |
| O=C(Nc1nnc(SCC(=O)N2CCCCC2)s1)c1cccs1 | -7.76% (inactive) |
| Cc1ccc(F)cc1NC(=O)C1CCN(c2cnccn2)CC1 | -7.04% (inactive) |
| Cc1nn(Cc2ccccc2)c(N)c1-c1ccccc1 | -0.48% (inactive) |
| O=C(Nc1ccccc1)c1n[nH]c(Cn2cncn2)n1 | -3.09% (inactive) |
| O=C(CSc1nc2ccc(Cl)cc2[nH]1)NC1CCCc2ccccc21 (stereo not drawn) | 17.1% (inactive) |
| COc1ccc2nc(SCC(=O)Nc3ccccc3)[nH]c2c1 | 6.28% (inactive) |
| NS(=O)(=O)c1cccc(NC(=O)CSc2nc3ccc(Cl)cc3[nH]2)c1 | -6.21% (inactive) |
| COc1ccc(NC(=O)CSc2nc3ccc(OC)cc3[nH]2)cc1 | 45.7% (inactive) |
| O=C(OCC(=O)N1CCCC1=O)C1COc2ccccc2O1 (stereo not drawn) | 2.07% (inactive) |
| CCN(CC)CCCNC(=O)c1cn(C)c2ccc(S(=O)(=O)N(C)C)cc2c1=O | -9.88% (inactive) |
| O=C(CCc1nc2ccccc2c(=O)[nH]1)N1CCN(c2ccc(F)cc2)CC1 | -1.16% (inactive) |
| COc1cc(/C=N/n2c(-c3n[nH]c4c3CCC4)n[nH]c2=S)cc(OC)c1O | -6.81% (inactive) |
| CC1CCN(S(=O)(=O)c2ccc3[nH]c(=O)cc(C(=O)O)c3c2)CC1 | -1.86% (inactive) |
| NS(=O)(=O)c1ccc(Sc2nc3ccccc3s2)c([N+](=O)[O-])c1 | 5.37% (inactive) |
| CS(=O)(=O)c1ccc(Sc2nc3ccccc3s2)c([N+](=O)[O-])c1 | 76.8% (inactive) |
| CN1CCc2c(C#N)c(N3CCOCC3)nc(NCC3CCCO3)c2C1 (stereo not drawn) | -11.2% (inactive) |
| C=CCSc1nnc(-c2sc(-c3ccccc3)nc2C)n1C | 6.24% (inactive) |
| C#CCOCCOCCOCCNc1nc(N2CCN(C(=O)[C@H](CCC(=O)O)n3cc(C(N)CC(C)C)nn3)CC2)nc(N2CCN(C(=O)[C@H](Cc3ccc(O)cc3)n3cc(C(N)CC(C)C)nn3)CC2)n1 (stereo partly drawn) | -8.68% (inactive) |
| Cc1ccc(C(=O)Nc2ncc(Cc3ccc(SC(F)F)cc3)s2)cc1 | 6.66% (inactive) |
| CC(C)C(=O)Nc1ncc(Cc2ccc(Cl)cc2)s1 | 18.6% (inactive) |
| CC(=O)Nc1ncc(Cc2cccc(Cl)c2)s1 | 3.07% (inactive) |

| SMILES | inhibition |
| --- | --- |
| O=C(Nc1ncc(Cc2ccccc2)s1)C1COc2ccccc2O1 (stereo not drawn) | 13.8% (inactive) |
| Cc1ccc(C(=O)Nc2ncc(Cc3ccccc3)s2)o1 | -9.94% (inactive) |
| CC(C)C(=O)Nc1ncc(Cc2ccccc2Cl)s1 | -0.08% (inactive) |
| O=C(Nc1ncc(Cc2cccc(Cl)c2)s1)c1ccc([N+](=O)[O-])cc1 | -4.66% (inactive) |
| O=C(Nc1ncc(Cc2ccccc2Cl)s1)c1ccc([N+](=O)[O-])cc1 | -9.37% (inactive) |
| COc1cccc(C(=O)Nc2nnc(Cc3ccc(OC)c(OC)c3)s2)c1 | 4.42% (inactive) |
| COC(=O)C1=C(C)N(Cc2ccco2)C(=O)N[C@H]1c1cccc(C(F)(F)F)c1 | -4.29% (inactive) |
| COC(=O)C(NC(=O)CSc1nc(N)cc(=O)[nH]1)c1ccccc1 (stereo not drawn) | 6.05% (inactive) |
| Cc1ccc(SCC(=O)N(C)C2CCS(=O)(=O)C2)cc1 (stereo not drawn) | 71.9% (inactive) |
| O=C(N/N=C/c1ccc(OCCCF)cc1)c1ccc(C(F)(F)F)cc1 | -7.89% (inactive) |
| O=C(CSc1nnc(CNc2ccc(F)cc2)n1Cc1ccccc1)NCc1ccco1 | -3.56% (inactive) |
| CCN(CC)C1=N/C(=C\c2ccc(OC)cc2)C(=O)N1c1ccccc1 | 5.04% (inactive) |
| COc1cc(NC(=O)CSc2nc3ccccc3cc2Cc2ccccc2)cc(OC)c1 | -2.51% (inactive) |
| CCCCCn1c(SCc2cccc(C)c2)nc2c1c(=O)[nH]c(=O)n2C | 14.6% (inactive) |
| CC/C(=N\NC(=O)c1cccnc1)c1ccc2c(c1)OCCO2 | 3.21% (inactive) |
| CC1(C)CC(NC(=O)CCc2nnc(CCCCc3ccccc3)o2)CCO1 (stereo not drawn) | -4.26% (inactive) |
| Cc1ccc(NC(=S)N(CCN2CCOCC2)Cc2cc3cc4c(cc3[nH]c2=O)OCCO4)cc1 | 2.46% (inactive) |
| Oc1ccc2ccccc2c1CNn1cnnc1 | 1.43% (inactive) |
| NC(=S)Nc1cnc2ccccc2c1 | 0.46% (inactive) |
| Cn1c(NCc2c(O)ccc3ccccc23)nc2ccccc21 | 6.55% (inactive) |
| CCN(CC)C(=O)Nc1cnc2ccccc2c1 | 63.2% (inactive) |
| COc1cccc(CNc2ncc(Br)cc2Br)c1O | -8.94% (inactive) |
| COc1cccc(CNc2cccc3cccnc23)c1O | 6.53% (inactive) |
